Measurements published in PubChem BioAssay AID602449 (Sanford-Burnham Center for Chemical Genomics, 2012).
Out of some 360,000 compounds screened, about 5,000 (1.4%) were called active. This excerpt belongs to a sample that is enriched for actives. Values without a mark were called inactive.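 The calls were made as follows: active = inhibition of 50% or more, scaled per plate between neutral and stimulator controls; inactive = the rest.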

Experiment: blockers of Ca2+-induced mitochondrial swelling – biochemical, isolated mouse mitochondria, absorbance, primary screen (AID 602449);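 also: 0% = DMSO wells given calcium and 100% = 1 mM EGTA wells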
Conditions: 30 min, at 10 µM, hits give high values

| Compound | inhibition |
| --- | --- |
| CC1=CC(=C(C#N)c2nc3ccccc3s2)C=C(C)N1c1ccc(F)cc1F | 1.2% |
| Cc1cc(OCCCC(=O)NCCN2C(=O)S/C(=C\c3cccnc3)C2=O)ccc1Cl | 84.3% (active) |
| COc1ccc2c(c1)c(=Cc1ccc(N(C)C)cc1)c1cc(-c3ccccc3)[n+](C)n12 | 80.7% (active) |
| COc1ccc(S(=O)(=O)NCC2CCCN(C(=O)c3occc3C)C2)cc1 (stereo not drawn) | -0.5% |
| O=S(=O)(Nc1ccccc1)c1ccc(NS(=O)(=O)c2cccs2)cc1 | -0.1% |
| COc1ccc(NC(=O)COC(=O)C2COc3ccccc3O2)cc1 (stereo not drawn) | -0.6% |
| Cc1cc(C)c2c(=O)[nH]c(SCC(=O)Nc3ccc(Br)cc3)nc2n1 | 4.4% |
| O=C1NC(=O)C2C1C(c1ccc([N+](=O)[O-])cc1)=NN2Cc1ccccc1 (stereo not drawn) | 0.1% |
| Cc1onc(-c2ccccc2)c1C(=O)N1CCN(S(=O)(=O)c2ccccc2C(F)(F)F)CC1 | 0.5% |
| Cc1ccc(-n2ncc3c(Nc4cccc(C(=O)O)c4)ncnc32)cc1 | 3.4% |
| COC(=O)C1CC2=C(CC(C)(C)CC2=O)N(c2ccccc2)C1=O (stereo not drawn) | -0.8% |
| COc1cccc(NC(=O)CSc2nnc(-c3cccnc3)o2)c1 | -1.2% |
| CC(=O)Nc1ccc(C(=O)CSc2nc3ccc(C)cc3[nH]2)cc1 | -1.5% |
| CCOC(=O)C1CCCN(C(=O)c2cccc3ccccc23)CC1 (stereo not drawn) | 0% |
| CC1CN(C(=S)Nc2ccc(S(N)(=O)=O)cc2)CC(C)O1 (stereo not drawn) | -0.5% |
| O=C(Nc1cccc(Br)c1)C1CC(=O)N(C2CCCC2)C1 (stereo not drawn) | -0.1% |
| COc1ccc(Cl)cc1NC(=O)CN(C)Cc1ccc(OC)c(OC)c1 | 0.9% |
| Cc1nc(CNS(=O)(=O)c2ccc(Oc3ccccc3)cc2)cs1 | 88.7% (active) |
| O=C(NCc1ccc(F)cc1)C(c1ccccc1)N(C(=O)c1csnn1)C1CC1 (stereo not drawn) | 4.8% |
| CCCN=C1NC(=O)C(CC(=O)NCCc2ccc(OC)c(OC)c2)S1 (stereo not drawn) | -0.3% |
| Cc1ccc(C(=O)Nc2ccn(C)n2)cc1 | 1.3% |
| O=C(NC1C2CC3CC(C2)CC1C3)c1ccc(N2CCNCC2)c([N+](=O)[O-])c1 (stereo not drawn) | -2.4% |
| CC(C)c1ccc(NC(=S)NC2CC3C=CC2C3)cc1 (stereo not drawn) | 73.8% (active) |
| CN(CC(=O)Nc1ccccc1[N+](=O)[O-])Cc1ccc(Br)cc1 | 1.1% |

| Compound | inhibition |
| --- | --- |
| CC1(C)Cc2c(cnn2-c2cccc(F)c2)C(NC(=O)c2cc[n+]([O-])cc2)C1 (stereo not drawn) | -0.8% |
| CCC(C)(C)NC(=O)CN(C(=O)C(=O)Nc1ccc2c(c1)OCCO2)C(C)(C)CC | -1% |
| O=C(c1ccc(-c2ccccc2)cc1)C1CCCN(C(=O)c2cncs2)C1 (stereo not drawn) | -1.8% |
| COc1ccc(S(=O)(=O)N2CCCCC2)cc1C(=O)NC1CCS(=O)(=O)C1 (stereo not drawn) | 0.2% |
| CCCCn1c(N)c(N(CCC(C)C)C(=O)COC(=O)c2cccnc2OCC)c(=O)[nH]c1=O | 0.7% |
| Cc1cc(F)ccc1N1CCC(N2CCN(C)C(CCO)C2)CC1 (stereo not drawn) | 0% |
| CN(C)C(CNC(=O)c1cc2ccccc2o1)c1ccccc1 (stereo not drawn) | 0.1% |
| Cc1cc(Cl)ccc1NC(=S)NCCCN1CCCC1=O | 0.5% |
| CN(c1cccc(NC(=O)c2ccc(CN3CCc4ccccc4C3)cc2)c1)S(C)(=O)=O | 0% |
| O=[N+]([O-])c1cc(Cl)cc(/C=N/NC(=S)Nc2cc(S(=O)(=O)N3CCOCC3)ccc2Cl)c1O | 76.5% (active) |
| COc1ccc(Sc2ccc(NC(=O)c3cccc(Cl)c3)cc2C#N)cc1 | 80.5% (active) |
| CCCS(=O)(=O)NC(=O)C1(C)CCCN(C(=O)c2ccnc(Cl)c2)C1 (stereo not drawn) | -0.3% |
| C/C(=N\Nc1ccc([N+](=O)[O-])cc1)c1ccc(-n2nncc2C(C)(C)C)cc1 | 20.4% |
| O=C(Nn1cnc2ccccc2c1=O)c1ccc(F)cc1Cl | 0.6% |
| Cc1cc([N+](=O)[O-])ccc1NCc1cccc([N+](=O)[O-])c1 | 6.8% |
| O=C(O)C(CCc1ccccn1)c1ccccc1 (stereo not drawn) | 0.6% |
| CC(=O)c1cccc(OCc2cc(C(=O)NC(C)Cc3cccnc3)no2)c1 (stereo not drawn) | 0% |
| CCC/C(C)=N\Nc1nc2c(c(=O)n(C)c(=O)n2C)n1C | 4.6% |
| COc1cccc(-c2cc3nc(NCc4ccccc4OC)n(C)c(=O)c3s2)c1 | 1.9% |
| COCCNc1nc(Nc2ccccc2Cl)c2sc(-c3ccccc3)cc2n1 | 2.1% |
| O=C(C/C(=N\NC(=O)c1ccccc1Br)C(F)(F)F)c1cccs1 | 59.2% (active) |
| CCOC(=O)c1cc(=O)c2ccc(OCc3ccccc3)cc2o1 | 0.1% |
| CN(CC(=O)Nc1cccc(F)c1)C(=O)C1=COCCO1 | -2.6% |
| CCC(C)NC(=O)CN(C1CCCCC1)S(C)(=O)=O (stereo not drawn) | -1.2% |

| Compound | inhibition |
| --- | --- |
| CC1(C)CCSC(/C=C/c2ccccc2)=N1 | 1.3% |
| O=C(CSc1ncn[nH]1)Nc1nc(-c2cccc([N+](=O)[O-])c2)cs1 | 8.3% |
| COC(=O)c1ccc(C(=O)NC2CC(C)(C)Cc3c2cnn3-c2ccc(F)cc2)nc1 (stereo not drawn) | -1.7% |
| COc1ccc(CNS(=O)(=O)c2cc(-c3cc(C)no3)ccc2C(C)C)cc1 | -0.4% |
| COc1cc(N2CCCC2)c(OC)cc1/C=C(/C#N)c1cccc(Br)c1 | 1.4% |
| CCOc1ccc(C(O)Cn2c(=N)n(CCN3CCCCC3)c3ccccc32)cc1 (stereo not drawn) | 3.5% |
| COC(=O)C1C(=O)NCC1c1ccc(OC)cc1 (stereo not drawn) | 1.1% |
| Fc1ccc2[nH]c3c(N4CCSCC4)ncnc3c2c1 | 80.7% (active) |
| COc1ccc(OCCCC(=O)Nc2nnc(C3CCCO3)s2)cc1 (stereo not drawn) | 1.4% |
| Cc1cc(C)cc(NS(=O)(=O)c2ccc(Oc3ncc(C(F)(F)F)cc3Cl)cc2)c1 | 50.8% (active) |
| CCC(c1nnc(SCC(=O)NNC(=O)c2ccccc2)n1Cc1ccccc1)N(C)C (stereo not drawn) | 1.2% |
| Cc1ccc(C(=O)Nc2nnc(C3=COCCO3)o2)cc1C | -0.8% |
| COc1ccc(CC(=O)Nc2ccccc2NC(=O)c2ccco2)cc1OC | 2.5% |
| O=[N+]([O-])c1ccc(NS(=O)(=O)c2ccccc2)c(Cl)c1 | 86.7% (active) |
| CCNS(=O)(=O)c1ccc(NC(=O)Nc2cccc(C(F)(F)F)c2)cc1 | 93.6% (active) |
| CN(C)Cc1c(C#N)c2ccccc2n1C | -1.4% |
| COc1ccc(CCN=C2SCC(=O)N2C)cc1OC | -1.1% |
| CN(Cc1c(F)cccc1Cl)S(=O)(=O)c1cccs1 | -1.8% |
| COc1ccc(S(=O)(=O)N(C)CC(=O)N2CCCC2)cc1 | -2.1% |
| O=C(CSc1ccc(C(F)(F)F)cc1[N+](=O)[O-])NCCOc1ccccc1 | 18% |
| COC(=O)c1nc(NC(=O)c2ccc(F)cc2)n[nH]1 | 11.4% |
| COc1ccc(CN(Cc2ccco2)S(=O)(=O)c2ccc(S(=O)(=O)N3CCCC3)cc2)cc1 | 11.4% |
| Cc1[nH]n(-c2cccc(Cl)c2)c(=O)c1-c1ccc(Cl)cc1 | 102% (active) |
| OC(c1ccccc1)c1nccn1Cc1ccccc1 (stereo not drawn) | -1.7% |

| Compound | inhibition |
| --- | --- |
| FC(F)(F)c1cccc(NC(=S)Nc2cccc(Cl)c2)c1 | 97.6% (active) |
| CCc1nnc(NS(=O)(=O)c2ccc(NC(=O)c3cccc(OC(F)(F)C(F)F)c3)cc2)s1 | 2.9% |
| Cc1ccc(OC(=O)c2c(C)nn(-c3ccccc3)c2C)cc1 | -0.9% |
| CC1(C)OC(=O)C2=C(C[C@@H](C3CC3)O[C@H]2CCc2cccc(Cl)c2)O1 | 1% |
| CCCCn1c(N)c(N(CC(C)C)C(=O)c2cccc(S(=O)(=O)N3CC(C)OC(C)C3)c2)c(=O)[nH]c1=O (stereo not drawn) | 6.1% |
| FC(F)Oc1ccccc1NC(=S)Nc1cccc(Cl)c1Cl | 50.2% (active) |
| COC(=O)c1c(C)[nH]c(C(=O)NCCc2ccc(S(N)(=O)=O)cc2)c1C | 0.1% |
| O=C(Nc1nc2c(F)cc(F)cc2s1)C1COc2ccccc2O1 (stereo not drawn) | 63.7% (active) |
| O=C1CCN(Cc2ccc([N+](=O)[O-])cc2)CCN1[C@H](CO)Cc1ccccc1 | -0.2% |
| COc1ccc(N2CCN(C(=O)[C@@H](NC(=O)c3cc(OC)cc(OC)c3)C(C)C)CC2)cc1 | 0.3% |
| COc1ccc2oc(C(=O)N(CC(C)C)C3CCS(=O)(=O)C3)c(C)c2c1 (stereo not drawn) | -1.1% |
| CC(=O)C1C(c2ccc(Cl)cc2)c2c(n[nH]c2C)CC1(C)O (stereo not drawn) | 1.5% |
| CC[C@@H](C)[C@@H]1CN([C@@H](C)CN2CCC[C@H]2CN2C(N)=NC[C@H]2C(C)C)C(=N)N1CCc1ccc(Cl)c(Cl)c1 | -0.6% |
| Cc1c(C)c(C)c(S(=O)(=O)N2CCC3(CC2)OCCO3)c(C)c1C | -0.6% |
| CC(=O)N1c2ccc(S(=O)(=O)N3CCCC(C(=O)Nc4ccc(C)cc4C)C3)cc2CC1C (stereo not drawn) | 0.4% |
| CN(Cc1cccs1)C(=O)Cc1c[nH]c2ccccc12 | 0.8% |
| O=C(OCC(=O)N1CCCCCC1)c1cccc(Cl)c1Cl | 3.6% |
| COc1ccc(NS(=O)(=O)c2ccc(Oc3c(C#N)cccc3C#N)cc2)cc1 | 91.6% (active) |
| O=C(Cc1ccsc1)N1CCN(S(=O)(=O)c2cc(C(F)(F)F)cc(C(F)(F)F)c2)CC1 | 53.1% (active) |
| OC[C@@H]1CN(Cc2ccc(-c3ccccc3)cc2)C[C@H](n2cnc3c(NC4CCCC4)ncnc32)O1 | 17.2% |
| CCOC(=O)N1CCN(C(=O)Cc2ccc(-n3c(=S)[nH]c4ccccc4c3=O)cc2)CC1 | -1.2% |
